The values that follow come from PubChem BioAssay (EPA / NIEHS).

Activity calls are given as the source filed them. How the source made its calls: active means hit-call score of the fitted dose curve at least 0.9, where 1 is the maximum; inactive means score below 0.9.

The nature of assay [1]: ATG_CRE_CIS: Attagene CIS-FACTORIAL HepG2 Assay for human cAMP Responsive Element (CRE) binding protein 3 (AID 2282926). To be noted: HepG2 CRE cis-reporter, Attagene multiplexed mRNA; actives raise or lower the signal. The gist of the method: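 Capillary electrophoresis of 6-FAM-labelled, HpaI-digested PCR products quantified reporter transcripts. These came from HepG2 transiently transfected with cis-element reporters and exposed to test chemicals for 24 hours, with DMSO defining baseline activity.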

Assay [2] addresses CCAAT/enhancer-binding protein beta (Homo sapiens) (UniProt P17676). Description: ATG_C_EBP_CIS: Attagene CIS-FACTORIAL HepG2 Assay for human CCAAT/Enhancer Binding Protein (C/EBP) beta (AID 2282927). To be noted: HepG2 Attagene cis-factorial transcription factor reporter; actives raise or lower the signal. An outline of the steps:
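Following a 24 h incubation with test chemical, transfected HepG2 cells yielded RNA whose reporter transcripts were quantified by RT-PCR and fluorescent capillary electrophoresis, with DMSO serving as baseline for bidirectional fitting.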

A short description of assay [3]: ATG_CMV_CIS: Attagene CIS-FACTORIAL HepG2 Assay for human CMV (Internal Marker) (AID 2282928).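 Further: endpoint acts as a background internal control marker rather than a target.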 To be noted: HepG2 CMV promoter reporter, transcription factor profiling; actives raise or lower the signal. The gist of the method: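 24 h chemical treatment, HepG2 with transient multi-reporter transfection; RNA → oligo(dT) RT → PCR → 6-FAM extension → HpaI digest → CE fluorescence. Bidirectional fit, DMSO negative control.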

Assay [4] in a line: ATG_DR4_LXR_CIS: Attagene CIS-FACTORIAL HepG2 Assay for human Liver X Receptor (LXR), DR4 submotif (AID 2282929). To be noted: HepG2 Attagene DR4 cis-reporter, mRNA transcription; actives raise or lower the signal. An outline of the steps: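 Measures endogenous transcription factor activity via a DR4-driven reporter transcript in human HepG2 cells. Compounds incubated 24 h; mRNA quantified by RT-PCR and capillary electrophoresis, analysed as gain or loss of signal versus DMSO.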

The nature of assay [5]: ATG_AP_1_CIS: Attagene CIS-FACTORIAL HepG2 Assay for human Activator Protein 1 (AP-1) (AID 2282931). To be noted: HepG2 Attagene cis-factorial AP-1 reporter mRNA; actives raise or lower the signal. The gist of the method: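 Bidirectional concentration-response fitting against DMSO controls. Underlying signal: reporter mRNA from cis-promoter constructs in transiently transfected HepG2, measured after 24 h by RT-PCR and capillary electrophoresis.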

Assay [6] in a line: ATG_BRE_CIS: Attagene CIS-FACTORIAL HepG2 Assay for human Bone Morphogenetic Protein (BMP) Response Element (BRE) (AID 2282933). To be noted: HepG2 BMP response element reporter, Attagene transcription factor profiling; actives raise or lower the signal. An outline of the steps:
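Fluorescence-labelled reporter cDNA fragments, separated by capillary electrophoresis, gave the signal for this component of a 52-readout multiplex. HepG2 cells were transfected, exposed to chemicals for 24 h, and compared with DMSO using bidirectional fitting.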

Assay [7] in a line: ATG_E_Box_CIS: Attagene CIS-FACTORIAL HepG2 Assay for human Enhancer Box (E-box) (AID 2282936). To be noted: HepG2 E-box cis-reporter transcription, actives raise or lower the signal. An outline of the steps:
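Endogenous transcription factor activity was sensed in human HepG2 liver cells through transfected cis-promoter reporter units. After 24 h of dosing, total RNA was reverse-transcribed and reporter cDNA resolved by capillary electrophoresis.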

Assay [8] is described as follows: ATG_M_19_CIS: Attagene CIS-FACTORIAL HepG2 Assay for M19 Transcription Factor (Internal Marker) (AID 2282939). To be noted: HepG2 Attagene CIS-FACTORIAL M19 internal marker reporter; actives raise or lower the signal. An outline of the steps:
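HepG2, MRTU transient transfection, 24 h dosing. Total RNA → RT-PCR → 6-FAM primer extension → HpaI digest → CE fluorescence. Bidirectional curve fit, DMSO negative control.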

Assay [9] can be described thus: ATG_GATA_CIS: Attagene CIS-FACTORIAL HepG2 Assay for human GATA Binding Protein (AID 2282944). To be noted: HepG2 GATA cis-element reporter, Attagene multiplex mRNA; actives raise or lower the signal. The gist of the method:
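Cells: HepG2, transiently transfected with cis-regulated reporter transcription units. Exposure: 24 h. Detection: RT-PCR plus capillary electrophoresis of FAM-labeled fragments. Analysis: bidirectional, DMSO as baseline.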

Assay [10] can be described thus: ATG_ISRE_CIS: Attagene CIS-FACTORIAL HepG2 Assay for human Interferon Regulatory Factor 1 (IRF1) binding to an Interferon-Stimulated Response Element (ISRE) (AID 2282948). To be noted: HepG2 ISRE cis-reporter (Attagene), mRNA transcription readout; actives raise or lower the signal. An outline of the steps:
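Multiplexed mRNA reporter readout in human liver HepG2 cells: cis-element-driven reporters transfected, compound added for 24 h, transcripts amplified, fluorescently labelled and sized by capillary electrophoresis; curve fitting bidirectional against DMSO.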

Assay [11] is described as follows: ATG_M_32_CIS: Attagene CIS-FACTORIAL HepG2 Assay for M32 Transcription Factor (Internal Marker) (AID 2282949).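 Further: background control marker of the multiplexed CIS panel rather than a real target.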 To be noted: HepG2 Attagene cis-factorial M32 reporter, mRNA; actives raise or lower the signal. The gist of the method: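 HepG2 human liver cells transiently transfected with cis-promoter-driven multiple reporter transcription units, dosed 24 h. Reporter mRNA quantified by RT-PCR, FAM-labelled primer extension, HpaI digest and capillary electrophoresis; bidirectional fit versus DMSO baseline.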

Assay [12] in a line: ATG_M_06_CIS: Attagene CIS-FACTORIAL HepG2 Assay for M06 Transcription Factor (Internal Marker) (AID 2282950). To be noted: HepG2 Attagene CIS-FACTORIAL M06 internal marker reporter; actives raise or lower the signal. An outline of the steps:
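Measured 24 h post-dosing in transiently transfected HepG2 cells, this internal-marker endpoint reports reporter mRNA via RT-PCR with fluorescent primer extension and capillary electrophoresis. DMSO served as negative control and baseline for bidirectional fitting.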

Assay [13] is described as follows: ATG_MRE_CIS: Attagene CIS-FACTORIAL HepG2 Assay for human Metal Responsive Element (MRE) (AID 2282954). To be noted: HepG2 MRE cis-reporter transcription, Attagene multiplex; actives raise or lower the signal. An outline of the steps: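 Cells were transfected with cis-promoter reporter transcription units, then dosed for 24 h. RNA was reverse-transcribed, amplified, fluorescently labelled and resolved by capillary electrophoresis, and activity was fitted in both directions relative to DMSO.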

The target in assay [14] is Paired box protein Pax-6 (Homo sapiens) (UniProt P26367). Description: ATG_Pax6_CIS: Attagene CIS-FACTORIAL HepG2 Assay for human Paired Box 6 (PAX6) (AID 2282956). To be noted: HepG2 CIS-FACTORIAL PAX6 reporter transcription, RNA readout; actives raise or lower the signal. An outline of the steps: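 Fluorescent RT-PCR products separated by capillary electrophoresis report PAX6-linked promoter mRNA in HepG2 cells 24 h post-dose. Curves fitted bidirectionally, DMSO as negative control.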
Paired box protein Pax-6 (Homo sapiens), sequence (P26367 whole entry, looked up): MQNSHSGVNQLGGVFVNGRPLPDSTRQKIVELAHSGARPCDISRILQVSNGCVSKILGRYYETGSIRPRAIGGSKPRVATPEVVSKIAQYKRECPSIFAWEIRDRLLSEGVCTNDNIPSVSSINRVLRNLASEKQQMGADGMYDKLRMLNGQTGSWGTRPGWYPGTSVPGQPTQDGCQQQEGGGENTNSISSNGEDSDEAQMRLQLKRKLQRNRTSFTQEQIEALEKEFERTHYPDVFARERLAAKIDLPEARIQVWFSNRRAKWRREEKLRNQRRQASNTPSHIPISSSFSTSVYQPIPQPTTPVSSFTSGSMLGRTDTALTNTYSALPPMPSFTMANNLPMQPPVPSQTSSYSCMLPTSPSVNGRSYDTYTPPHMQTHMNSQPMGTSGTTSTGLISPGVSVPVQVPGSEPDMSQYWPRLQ

The nature of assay [15]: ATG_PXRE_CIS: Attagene CIS-FACTORIAL HepG2 Assay for human Pregnane X Receptor Element (PXRE) (AID 2282957). To be noted: HepG2 Attagene CIS-FACTORIAL PXRE reporter, mRNA; actives raise or lower the signal. An outline of the steps:
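Fluorescent capillary electrophoresis of amplified reporter cDNA gave the signal, collected 24 h after dosing HepG2 cells that held transfected cis-element reporter constructs.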

The nature of assay [16]: ATG_Sox_CIS: Attagene CIS-FACTORIAL HepG2 Assay for human SRY-box transcription factor (SOX) (AID 2282960). To be noted: HepG2 Attagene cis-factorial SOX reporter, mRNA; actives raise or lower the signal. The gist of the method:
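After 24 h of chemical treatment, transfected HepG2 reporter cells are lysed for total RNA. Transcript levels come from RT-PCR with labelled primer extension and capillary electrophoresis, analysed bidirectionally versus DMSO.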

The target in assay [17] is Transcription factor Sp1 (Homo sapiens) (UniProt P08047). As to the kind of experiment: ATG_Sp1_CIS: Attagene CIS-FACTORIAL HepG2 Assay for human Specificity Protein 1 (Sp1) (AID 2282961). To be noted: HepG2 Sp1 cis-reporter transcription, actives raise or lower the signal. The gist of the method:
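Sp1-driven reporter mRNA, read as capillary electrophoresis fluorescence after RT-PCR, in transiently transfected HepG2 cells dosed for 24 h; signal change in either direction relative to DMSO.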

Assay [18] is described as follows: ATG_TA_CIS: Attagene CIS-FACTORIAL HepG2 Assay for human TA Basal Promoter (AID 2282964). To be noted: HepG2 Attagene CIS-factorial TA basal promoter reporter; actives raise or lower the signal. An outline of the steps: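 Cis-factorial format in HepG2: reporters report endogenous factors, not chimeric Gal4 fusions. After 24 h treatment, reporter transcripts were measured by RT-PCR-capillary electrophoresis fluorescence, analysed bidirectionally versus DMSO.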

A short description of assay [19]: ATG_TCF_b_cat_CIS: Attagene CIS-FACTORIAL HepG2 Assay for human T-Cell-Factor with beta-catenin (TCF/b-cat) (AID 2282965). To be noted: HepG2 TCF/beta-catenin cis-reporter transcription, actives raise or lower the signal. An outline of the steps:
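Using capillary electrophoresis as the read-out, labelled reporter cDNA fragments from transiently transfected HepG2 were sized and quantified. Exposure lasted 24 hours; activity in either direction was referenced to DMSO.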

Assay [20] can be described thus: ATG_TAL_CIS: Attagene CIS-FACTORIAL HepG2 Assay for human TAL Basal Promoter (AID 2282966).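 Further: background control endpoint measuring basal TAL promoter reporter mRNA not a specific factor.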 To be noted: HepG2 Attagene cis-factorial TAL promoter reporter; actives raise or lower the signal. An outline of the steps: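 Transiently transfected HepG2 (cis-regulated reporter units), 24 h treatment, mRNA read by fluorescent CE after RT-PCR; bidirectional fit, DMSO baseline.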

Transcription factor Sp1 (Homo sapiens), sequence (P08047 whole entry, looked up): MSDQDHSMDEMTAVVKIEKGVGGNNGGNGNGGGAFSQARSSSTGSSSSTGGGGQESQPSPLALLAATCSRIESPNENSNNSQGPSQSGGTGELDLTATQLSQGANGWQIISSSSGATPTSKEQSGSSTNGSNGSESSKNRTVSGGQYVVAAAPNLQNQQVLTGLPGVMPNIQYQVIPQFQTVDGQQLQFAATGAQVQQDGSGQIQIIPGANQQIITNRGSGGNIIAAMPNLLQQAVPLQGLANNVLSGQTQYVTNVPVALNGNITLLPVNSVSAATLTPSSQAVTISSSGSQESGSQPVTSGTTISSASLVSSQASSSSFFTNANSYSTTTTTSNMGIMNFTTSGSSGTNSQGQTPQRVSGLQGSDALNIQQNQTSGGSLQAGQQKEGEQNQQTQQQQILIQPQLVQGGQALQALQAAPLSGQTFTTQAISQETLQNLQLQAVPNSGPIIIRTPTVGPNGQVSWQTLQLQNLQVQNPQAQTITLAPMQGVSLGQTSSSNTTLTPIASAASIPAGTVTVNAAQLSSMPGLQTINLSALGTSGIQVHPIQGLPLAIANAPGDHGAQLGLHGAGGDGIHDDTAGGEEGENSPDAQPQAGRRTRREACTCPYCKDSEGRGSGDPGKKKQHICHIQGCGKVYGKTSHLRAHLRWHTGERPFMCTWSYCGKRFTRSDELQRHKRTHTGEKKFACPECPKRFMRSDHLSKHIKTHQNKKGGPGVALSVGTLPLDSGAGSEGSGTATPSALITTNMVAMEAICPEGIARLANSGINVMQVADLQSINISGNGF
CCAAT/enhancer-binding protein beta (Homo sapiens), sequence (P17676 whole entry, looked up): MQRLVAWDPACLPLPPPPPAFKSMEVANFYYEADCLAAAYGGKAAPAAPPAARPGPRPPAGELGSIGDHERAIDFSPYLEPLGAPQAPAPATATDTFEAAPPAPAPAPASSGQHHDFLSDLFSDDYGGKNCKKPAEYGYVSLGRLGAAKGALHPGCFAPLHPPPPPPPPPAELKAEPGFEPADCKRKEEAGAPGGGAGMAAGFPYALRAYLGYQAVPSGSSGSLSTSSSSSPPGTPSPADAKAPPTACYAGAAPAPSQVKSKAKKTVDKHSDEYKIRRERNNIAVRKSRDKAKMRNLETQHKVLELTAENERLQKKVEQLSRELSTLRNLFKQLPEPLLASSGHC

For the compound `CC1=CCCC(C)(C)C12CCC(C)O2` (stereo not given), the compound was classed as inactive in assay [1], in assay [2], in assay [3], in [4], in assay [5] and in assay [6]. Moreover, the outcome in [7], in assay [8], in assay [9], in assay [10], in assay [11] and in assay [12] was inactive. Further, the call in [13], in assay [14], in assay [16], in assay [17], in assay [18] and in assay [19] was inactive. The compound was called inactive in assay [20]. For the same compound, in [15], the concentration at half-maximal activity (AC50) (as a rule, the midpoint of the concentration-response curve, whichever way the signal moves) is 1.28 µM (active).
With `c1ccc2c(c1)Oc1ccccc1S2`, the result in [1], in assay [2], in assay [3], in [5], in [6] and in assay [8] was inactive. Moreover, the result in assay [9], in assay [10], in assay [11], in assay [12], in assay [13] and in [14] was inactive. The compound was classed as inactive in [15], in [16], in [18], in assay [19] and in assay [20]. Moreover, the AC50 is 171 µM (active) in assay [4], 57.3 µM (active) in assay [7] and 155 µM (active) in assay [17].
On to `CC[N+](CC)(CC(=O)Nc1c(C)cccc1C)Cc1ccccc1`, for which the compound was classed as inactive in [1], in assay [2], in assay [3], in assay [4], in assay [5] and in [6]. The outcome in [7], in [8], in assay [9], in [10], in assay [11] and in assay [12] was inactive. Besides, the compound was called inactive in assay [13], in [14], in [16], in [17], in assay [18] and in assay [19]. Also, in assay [20], the outcome was inactive. The AC50 in [15] was 32.4 µM (active).
For `CC[N+](CC)(CC(=O)Nc1c(C)cccc1C)Cc1ccccc1` (tested in a mixture with another compound), the call in assay [1], in [2], in [3], in assay [4], in assay [5] and in assay [6] was inactive. In addition, the outcome in assay [7], in assay [8], in assay [9], in assay [10], in assay [11] and in [12] was inactive. The result in assay [13], in assay [14], in [16], in assay [17], in assay [18] and in [19] was inactive. Moreover, the compound was called inactive in [20]. Besides, the AC50 in [15] is 21.8 µM (active).
In the case of `O=C(O)/C=C/C(=O)O`, the result in assay [1], in [2], in assay [3], in assay [4], in assay [5] and in assay [6] was inactive. For the same compound, the outcome in [7], in assay [8], in assay [9], in [10], in assay [11] and in [12] was inactive. In addition, the compound was called inactive in assay [13], in assay [14], in assay [15], in assay [16], in [17] and in assay [18]. Moreover, the result in assay [19] and in assay [20] was inactive.
